Our source for the growth inhibition values is PubChem BioAssay (NCI).

Compounds without any hit were thinned out: in the full panel of roughly 79,000, 15% have a hit. A number with no mark means an inactive call. The source made the active and inactive calls. Cut-off read from the data, not from the text of the source: active = growth inhibition above about 70%; inactive = the rest.

Assay [1] in a line: NCI Yeast Anticancer Drug Screen. Data for the rad50 strain (AID 155).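 Note: 0% = growth of vehicle-only cultures of the same strain.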 The settings on record: S. cerevisiae rad50 strain growth inhibition, hits give high values. Put shortly:
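DNA repair mutant yeast, compound exposure, growth read-out; inhibition is taken relative to vehicle.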

The nature of assay [2]: NCI Yeast Anticancer Drug Screen. Data for the mec2-1 strain (AID 157). The settings on record: S. cerevisiae mec2-1 strain, hits give high values. An outline of the steps: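 Strain: mec2-1 (DNA repair/cell cycle alteration). Compound exposure, then growth measured; inhibition expressed relative to vehicle.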
Assay [3] can be described thus: NCI Yeast Anticancer Drug Screen. Data for the sgs1 mgt1 strain (AID 161).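 Note: 0% = growth of cultures given vehicle only.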 The settings on record: S. cerevisiae sgs1 mgt1 strain, hits give high values. An outline of the steps:
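Genetically altered yeast, compound exposure, growth inhibition relative to vehicle.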

Assay [4] is described as follows: NCI Yeast Anticancer Drug Screen. Data for the cln2 rad14 strain (AID 165).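 Note: 0% = growth equal to vehicle treated cultures.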 The settings on record: S. cerevisiae cln2 rad14 strain, hits give high values. An outline of the steps:
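Compounds are applied to the cln2 rad14 yeast strain, and growth is then compared with that of vehicle-treated cultures to give inhibition.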

Assay [5] is described as follows: NCI Yeast Anticancer Drug Screen. Data for the bub3 strain (AID 167). The conditions noted are these: S. cerevisiae bub3 mutant strain, hits give high values. An outline of the steps: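 In this screen, a yeast mutant lacking normal mitotic checkpoint function is challenged with compound. Relative growth versus vehicle gives the inhibition value.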
Assay [6] is described as follows: NCI Yeast Anticancer Drug Screen. Data for the mlh1 rad18 strain (AID 175). The conditions noted are these: S. cerevisiae mlh1 rad18 strain growth inhibition, hits give high values. Put shortly: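 Read-out is yeast growth inhibition, calculated against vehicle-only controls. The compound was applied to a strain engineered with DNA damage repair alterations.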
[7] abbreviates: at 5.0 µM (retest, dose inferred, filed as 0.5).
Setting [8] is: at 50.0 µM (retest, dose inferred, filed as 5.0).

Regarding `CC(O[Si](c1ccccc1)(c1ccccc1)C(C)(C)C)[C@H](NC(=O)OC(C)(C)C)C(=O)O[Si](c1ccccc1)(c1ccccc1)C(C)(C)C` (some centres not stated), the growth inhibition is 91% (active) in assay [1] (setting [7]); 99% (active) in assay [1] (setting [8]); 89.9% (active) in assay [1] (at 50.0 µM); 88% (active) in assay [2] (setting [7]); 99% (active) in assay [2] (setting [8]); 92.9% (active) in assay [2] (at 50.0 µM). Further, the growth inhibition was 96% (active) in assay [3] (setting [7]); 100% (active) in assay [3] (setting [8]); 92.8% (active) in assay [3] (at 50.0 µM); 93% (active) in assay [4] (setting [7]); 99% (active) in assay [4] (setting [8]); 91.2% (active) in assay [4] (at 50.0 µM). In addition, the growth inhibition is 71% (active) in assay [5] (setting [7]); 84% (active) in assay [5] (setting [8]); 91.3% (active) in assay [5] (at 50.0 µM); 93% (active) in assay [6] (setting [7]); 99% (active) in assay [6] (setting [8]); 89% (active) in assay [6] (at 50.0 µM).
Consider `CSc1nc(C)c(C(=O)CCN2CCOCC2)s1`, for which the growth inhibition in assay [1] (setting [7]) was -7%; in assay [1] (setting [8]) it was 67%; in assay [1] (at 50.0 µM), 99.5% (active); in assay [2] (setting [7]), 11%; in assay [2] (setting [8]) it was 99% (active); in assay [2] (at 50.0 µM), 99.6% (active). Besides, the growth inhibition in assay [3] (setting [7]) is -4%; in assay [3] (setting [8]), 75% (active); in assay [3] (at 50.0 µM), 99.6% (active); in assay [4] (setting [7]), -6%; in assay [4] (setting [8]), 89% (active); in assay [4] (at 50.0 µM), 93% (active). Also, the growth inhibition in assay [5] (setting [7]) is -12%; in assay [5] (setting [8]) it was 92% (active); in assay [5] (at 50.0 µM), 47.6%; in assay [6] (setting [7]) it was -5%; in assay [6] (setting [8]), 88% (active); in assay [6] (at 50.0 µM) it was 99.2% (active).
With `CCCCCCCCCCC(C(=O)OCCCC)P(=O)(OCCCC)OCCCC` (configuration not stated), the growth inhibition in assay [1] (setting [7]) was 11%; in assay [1] (setting [8]), 95% (active); in assay [1] (at 50.0 µM), 36.4%; in assay [2] (setting [7]), 9%; in assay [2] (setting [8]), 95% (active); in assay [2] (at 50.0 µM), 73.2% (active). For the same compound, the growth inhibition is 8% in assay [3] (setting [7]); 86% (active) in assay [3] (setting [8]); 30.8% in assay [3] (at 50.0 µM); 13% in assay [4] (setting [7]); 96% (active) in assay [4] (setting [8]); 81.2% (active) in assay [4] (at 50.0 µM). Further, the growth inhibition was 4% in assay [5] (setting [7]); 95% (active) in assay [5] (setting [8]); 21.1% in assay [5] (at 50.0 µM); 6% in assay [6] (setting [7]); 94% (active) in assay [6] (setting [8]); 59.3% in assay [6] (at 50.0 µM).
In the case of `CCn1c(O)c(C=Nc2ccccc2)s/c1=N/Nc1nc(-c2ccc(O)c(O)c2)cs1`, the growth inhibition in assay [1] (setting [7]) was 0%; in assay [1] (setting [8]), 21%; in assay [1] (at 50.0 µM) it was 57%; in assay [2] (setting [7]) it was -22%; in assay [2] (setting [8]), 1%; in assay [2] (at 50.0 µM), 48.4%. Also, the growth inhibition in assay [3] (setting [7]) is -6%; in assay [3] (setting [8]) it was 11%; in assay [3] (at 50.0 µM), 72.2% (active); in assay [4] (setting [7]) it was -10%; in assay [4] (setting [8]), 6%; in assay [4] (at 50.0 µM), 41.5%. For the same compound, the growth inhibition in assay [5] (setting [7]) is -7%; in assay [5] (setting [8]), 38%; in assay [5] (at 50.0 µM), 79% (active); in assay [6] (setting [7]), -17%; in assay [6] (setting [8]), 25%; in assay [6] (at 50.0 µM), 66%.
Take `CN=c1ss/c(=N\C(=S)N(C)C)n1-c1ccccc1`: the growth inhibition in assay [1] (setting [7]) is -10%; in assay [1] (setting [8]), -10%; in assay [1] (at 50.0 µM) it was -17.1%; in assay [2] (setting [7]) it was -11%; in assay [2] (setting [8]) it was 7%; in assay [2] (at 50.0 µM), -7.45%. The growth inhibition is 13% in assay [3] (setting [7]); -20% in assay [3] (setting [8]); -18.6% in assay [3] (at 50.0 µM); 8% in assay [4] (setting [7]); 13% in assay [4] (setting [8]); 4.45% in assay [4] (at 50.0 µM). For the same compound, the growth inhibition in assay [5] (setting [7]) is 4%; in assay [5] (setting [8]) it was 7%; in assay [5] (at 50.0 µM), 42.5%; in assay [6] (setting [7]), -20%; in assay [6] (setting [8]) it was 3%; in assay [6] (at 50.0 µM), -22.5%.
Take `CCCCCCC(=O)OCCN(CCOC(=O)CCCCCC)C(=O)C(C)OC(=O)CCCCCC` (configuration not stated): the growth inhibition in assay [1] (setting [7]) is 2%; in assay [1] (setting [8]), 56%; in assay [1] (at 50.0 µM), 91.7% (active); in assay [2] (setting [7]), 4%; in assay [2] (setting [8]), 19%; in assay [2] (at 50.0 µM), 85.4% (active). Further, the growth inhibition in assay [3] (setting [7]) is 2%; in assay [3] (setting [8]) it was 62%; in assay [3] (at 50.0 µM), 98.4% (active); in assay [4] (setting [7]), 1%; in assay [4] (setting [8]), 18%; in assay [4] (at 50.0 µM) it was 66.2%. The growth inhibition is -1% in assay [5] (setting [7]); 66% in assay [5] (setting [8]); 98.2% (active) in assay [5] (at 50.0 µM); -3% in assay [6] (setting [7]); 58% in assay [6] (setting [8]); 97.6% (active) in assay [6] (at 50.0 µM).
Regarding `Cc1cc(O)cc(C)c1[N+](=O)[O-]`, the growth inhibition in assay [1] (setting [7]) is 5%; in assay [1] (setting [8]) it was 25%; in assay [1] (at 50.0 µM), 55%; in assay [2] (setting [7]) it was 0%; in assay [2] (setting [8]) it was 24%; in assay [2] (at 50.0 µM), 49.8%. In addition, the growth inhibition in assay [3] (setting [7]) is -6%; in assay [3] (setting [8]), 41%; in assay [3] (at 50.0 µM), 79.6% (active); in assay [4] (setting [7]), -1%; in assay [4] (setting [8]), 20%; in assay [4] (at 50.0 µM), 23.6%. For the same compound, the growth inhibition was -1% in assay [5] (setting [7]); 36% in assay [5] (setting [8]); 29.3% in assay [5] (at 50.0 µM); 4% in assay [6] (setting [7]); 41% in assay [6] (setting [8]); 63.5% in assay [6] (at 50.0 µM).
On to `CCCC#CC(O)(C(=O)OC1CCN(C)CC1)C1CCCCC1` (configuration not stated), for which the growth inhibition in assay [1] (setting [7]) is 34%; in assay [1] (setting [8]) it was 55%; in assay [1] (at 50.0 µM), 63.5%; in assay [2] (setting [7]), 36%; in assay [2] (setting [8]) it was 53%; in assay [2] (at 50.0 µM) it was 45.1%. Also, the growth inhibition in assay [3] (setting [7]) is 12%; in assay [3] (setting [8]), 69%; in assay [3] (at 50.0 µM) it was 65.9%; in assay [4] (setting [7]) it was 41%; in assay [4] (setting [8]), 55%; in assay [4] (at 50.0 µM), 53.5%. Besides, the growth inhibition is 23% in assay [5] (setting [7]); 56% in assay [5] (setting [8]); 58% in assay [5] (at 50.0 µM); 46% in assay [6] (setting [7]); 79% (active) in assay [6] (setting [8]); 53.5% in assay [6] (at 50.0 µM).
`CC(C)(C)OC(=O)NCCNC(=O)CN(CC(=O)O)C1CCCCC1N(CC(=O)O)CC(=O)O` (configuration not stated): the growth inhibition was -16% in assay [1] (setting [7]); 59% in assay [1] (setting [8]); 50.4% in assay [1] (at 50.0 µM); -7% in assay [2] (setting [7]); 52% in assay [2] (setting [8]); 62.3% in assay [2] (at 50.0 µM). For the same compound, the growth inhibition in assay [3] (setting [7]) is 1%; in assay [3] (setting [8]), 46%; in assay [3] (at 50.0 µM), 61.6%; in assay [4] (setting [7]) it was -21%; in assay [4] (setting [8]), 46%; in assay [4] (at 50.0 µM) it was 15.9%. For the same compound, the growth inhibition in assay [5] (setting [7]) was 0%; in assay [5] (setting [8]) it was 75% (active); in assay [5] (at 50.0 µM), 66.2%; in assay [6] (setting [7]), -10%; in assay [6] (setting [8]), 66%; in assay [6] (at 50.0 µM), 74.5% (active).
